From PubChem BioAssay AID1159580 (chemical genetic matrix, 2015)
Out of some 5,500 compounds screened, about 2,000 (36%) were called active. Not shown: some 18% with an inconclusive outcome. Cut-off read from the data, not from the text of the source: active = normalized growth mostly below about 0.91 (no sharp cut-off); inconclusive = no clear call, values can overlap the other calls; inactive = mostly above about 0.92. The list shows a part of the results.

Assay: chemical genetic growth profiling, strain panel (AID 1159580);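 note: tested at 20 µM; growth read once vehicle control cultures reached saturation at 30 °C; 1 = growth at the plate median or of vehicle wells; lower values mean less growth of the strain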
Settings: S. cerevisiae deletion strains, growth OD

Measured: normalized growth

CN(Cc1cnc2nc(N)nc(N)c2n1)c1ccc(C(=O)N[C@H](CCC(=O)O)C(=O)O)cc1
inactive: locus YAL040C, strain CLN3, stronger effect = lower value 1 | locus YER002W, strain NOP16, stronger effect = lower value 0.996 | locus YNL175C, strain NOP13, stronger effect = lower value 1 | locus YNL197C, strain WHI3, stronger effect = lower value 1.01 | locus YNL224C, strain SQS1, stronger effect = lower value 0.981 | locus YOR083W, strain WHI5 (second series), stronger effect = lower value 1.04 | locus YPL241C, strain CIN2, stronger effect = lower value 0.984
